Screening results: PubChem BioAssay, National Center for Advancing Translational Sciences (NCATS)
SW480 rereplic = A quantitative high throughput screen for small molecules that induce DNA re-replication in SW480 colon adenocarcinoma cells | AID 624297, 2012 | Potency, µM (doses to about 46.1 µM), for the others: top-dose re-replication activation, most hits filed as activators | SW480 DNA re-replication, Hoechst DNA content imaging, 48 h | 340,000 tested, 1.8% active; also: % of control where 0% means no effect; nearly all actives have a fitted effect of over 55% in size
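SW480 cells exposed to compounds for 48 hr at 37 C, 5% CO2, then Hoechst-stained 40 min. Nuclear DNA content imaged by fluorescence scanning (405 nm excitation, 500-530 nm emission); re-replication scored as increased high-intensity nuclei.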
KB-V1 cytotox = qHTS assay for MDR1-selective chemotherapeutics: Primary screen using the drug-selected MDR subline cells KB-V1 | KB-V1 MDR cells viability, CellTiter-Glo, 72 h | Potency, µM (top dose mostly 46.1 µM), hits mostly cytotoxic | AID 1347076, 2019 | 400,000 tested, 3.4% active; also: % is scaled to controls: 0 for no effect and ±100 for the full control effect; nearly all actives have a fitted effect of over 60% in size
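Following 72 h at 37 degrees C with compound, KB-V1 cell viability was read by CellTiter-Glo luminescence, medium being phenol-red-free DMEM plus 10% FBS; concentration-response parameters came from normalized, curve-fitted qHTS data.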
ELG1 DNA repair = qHTS screen for small molecules that inhibit ELG1-dependent DNA repair in human embryonic kidney (HEK293T) cells expressing luciferase-tagged ELG1; HEK293T ELG1-luciferase reporter, luminescence, 16 h; DNA damage induced by 5-fluorouridine; Potency, µM (top dose mostly 46.1 µM), inactives show at the highest dose activity change, negative = inhibition, usual class: inhibitors; 330,000 tested, 2.3% active; AID 504467, 2011; also: % is scaled to controls: 0 for no effect and ±100 for the full control effect; nearly all actives have a fitted effect of over 55% in size
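Luminescence from the luciferase reporter, measured 30 min after ONE-Glo reagent at room temperature, was the read-out. Beforehand, 2,000 cells per well were exposed for 16 hr at 37 °C to 5-fluorouridine together with compound or vehicle.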
KB-3-1 tox = qHTS assay for MDR1-selective chemotherapeutics: Primary screen using the parental adenocarcinoma cell KB-3-1 | KB-3-1 viability, CellTiter-Glo ATP luminescence, 72 h | Potency, µM (highest dose often 46.1 µM), actives largely listed as cytotoxic | 400,000 tested, 1.4% active; also: % is scaled to controls: 0 for no effect and ±100 for the full control effect; nearly all actives have a fitted effect of over 60% in size
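KB-3-1 parental drug-naive adenocarcinoma cells in DMEM/10% FBS, incubated 72 h at 37 C with pin-transferred compounds across a concentration series. Viability by CellTiter-Glo luminescence; concentration-response curves fitted after normalization.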
MCF10A rerep = A quantitative high throughput screen for small molecules that induce DNA re-replication in MCF 10a normal breast cells. Potency, µM (top dose mostly 46.1 µM), for the others: top-dose activity, positive = re-replication, hits mostly activators. MCF 10A DNA re-replication, Hoechst nuclear intensity, 48 h. 350,000 tested, 2.9% active; also: % of control where 0% means no effect; nearly all actives have a fitted effect of over 50% in size
Starred values were filed as active, the others as inactive. The list is not random: actives were taken first. Their share in the collection is about 8.1%. Calls follow the shape of the dose curve; as a rule, active = well fitted curve in the direction sought with a large enough effect; inconclusive = small, poorly fitted or top-dose-only effect, or another doubt; inactive = no such curve, though single readings can be large; an effect the other way counts as inactive or inconclusive. Potency is read from the fitted curve at half-maximal effect.

CC(=O)N1CCc2c(sc3c2c(=O)n(CCc2ccccc2)c(=O)n3CC(=O)Nc2ccccc2F)C1 was read as KB-V1 cytotox inactive and KB-3-1 tox inactive.
For Cc1cc(C)cc(C(O)c2ncc(-c3ccc(C(F)(F)F)cc3)[nH]2)c1 (stereo not drawn) the results were KB-V1 cytotox inactive and KB-3-1 tox inactive.
Cc1nn(Cc2c(Cl)cccc2Cl)c(C)c1NC(=O)c1sc2ccccc2c1Cl was read as SW480 rereplic inconclusive, KB-V1 cytotox inactive, ELG1 DNA repair 0%, KB-3-1 tox inactive and MCF10A rerep 10µM*.
COc1ccc(C(=O)NCCSc2c[nH]c3ccccc23)cc1OC was read as KB-V1 cytotox inactive and KB-3-1 tox inactive.
Cn1c2ccccc2c2ncn(Cc3ccco3)c(=O)c21 was read as SW480 rereplic -8%, KB-V1 cytotox inconclusive, ELG1 DNA repair 10%, KB-3-1 tox inactive and MCF10A rerep 6%.
`O=C(NCC(c1ccco1)N1CCc2ccccc21)C(=O)Nc1ccc(F)cc1F` (stereo not drawn) gave SW480 rereplic inconclusive, KB-V1 cytotox 4.1µM*, ELG1 DNA repair inconclusive, KB-3-1 tox 4.6µM* and MCF10A rerep 4.1µM*.
`CCOC(=O)c1c(NC(=O)/C=C/C(=O)O)sc(C)c1-c1ccc(Cl)cc1` gave SW480 rereplic 4%, KB-V1 cytotox inactive, ELG1 DNA repair -8%, KB-3-1 tox inconclusive and MCF10A rerep 2.9µM*.
`COc1ccc(C2CC(c3ccccc3F)=NN2c2ccc(S(N)(=O)=O)cc2)cc1` (stereo not drawn) gave SW480 rereplic 0.92µM*, KB-V1 cytotox inactive, ELG1 DNA repair 6%, KB-3-1 tox inactive and MCF10A rerep 2.1µM*.
Screening O=C(O)C(Cc1ccccc1)N=C(NS(=O)(=O)c1ccccc1)c1ccccc1 (stereo not drawn) returned SW480 rereplic 2%, KB-V1 cytotox inactive, ELG1 DNA repair 3%, KB-3-1 tox inactive and MCF10A rerep 2%.
CC[C@@H]1C(c2ccccc2)=NN(c2ccc(Br)cc2)[C@H]1C(=O)N1CCOC1=O was read as SW480 rereplic 12%, KB-V1 cytotox inactive, ELG1 DNA repair 12%, KB-3-1 tox inactive and MCF10A rerep 9.2µM*.
Screening N#CC1=C(N)SC2(CCCCC2)SC1c1ccccc1 (stereo not drawn) returned SW480 rereplic 4%, KB-V1 cytotox inactive, ELG1 DNA repair 17%, KB-3-1 tox inactive and MCF10A rerep 2%.
Cc1cc(C)cc(NC(=O)C2CCCN(c3nnc(-n4c(C)ccc4C)s3)C2)c1 (stereo not drawn) was read as KB-V1 cytotox inactive and KB-3-1 tox inactive.
For Oc1ccccc1C1C=C(c2ccc3c(c2)OCO3)NC(c2cccc(Cl)c2)N1 (stereo not drawn) the results were KB-V1 cytotox inactive and KB-3-1 tox inactive.
Screening CCCOc1ccc(N2C(=O)CC(N(CCc3ccc(OC)c(OC)c3)C(=S)Nc3ccccc3)C2=O)cc1 (stereo not drawn) returned SW480 rereplic 4%, KB-V1 cytotox inconclusive, ELG1 DNA repair 16µM*, KB-3-1 tox inactive and MCF10A rerep inconclusive.
`c1ccc2c(c1)[nH]c1c(N3CCC4(CC3)OCCO4)ncnc12` gave SW480 rereplic 17%, KB-V1 cytotox inconclusive, ELG1 DNA repair 21µM*, KB-3-1 tox inactive and MCF10A rerep inconclusive.
Screening O=C(/C=C/c1ccccc1)c1ccc(NC2=NCCCS2)cc1 returned SW480 rereplic inconclusive, KB-V1 cytotox 21µM*, ELG1 DNA repair inconclusive, KB-3-1 tox inconclusive and MCF10A rerep 18µM*.
`O=C(NC1=C(Nc2ccc(Cl)cc2)C(=O)c2ccccc2C1=O)c1ccccc1` gave SW480 rereplic inconclusive, KB-V1 cytotox 21µM*, ELG1 DNA repair inconclusive, KB-3-1 tox 18µM* and MCF10A rerep 3%.
Screening COc1ccc2[nH]c3c(NCCC4=CCCCC4)ncnc3c2c1 returned SW480 rereplic inconclusive, KB-V1 cytotox 9.2µM*, ELG1 DNA repair inconclusive, KB-3-1 tox 3.7µM* and MCF10A rerep 21µM*.
N=c1ccn(Cc2ccc(Cl)cc2Cl)cc1 was read as SW480 rereplic -3%, KB-V1 cytotox inactive, ELG1 DNA repair 8.2µM*, KB-3-1 tox 6.5µM* and MCF10A rerep 7%.
Screening CCCCCCN1C[C@@H](O)[C@H](n2cc(COC(=O)c3ccccc3)nn2)C[C@@H]1c1ccccc1 returned KB-V1 cytotox inactive and KB-3-1 tox inactive.
For O=C(O)CCc1nnc2cnc3ccccc3n12 the results were KB-V1 cytotox inactive and KB-3-1 tox inactive.
`CN(C)c1ccc(C(=C2C=CC(=[N+](C)C)C=C2)c2c(O)c(S(=O)(=O)[O-])cc3cc(S(=O)(=O)O)ccc23)cc1` gave SW480 rereplic -1%, KB-V1 cytotox inactive, KB-3-1 tox inconclusive and MCF10A rerep -2%.
Screening COc1ccc(CCNC(=O)CCS(=O)(=O)c2cc3c(cc2Cl)NC(=O)CO3)cc1OC returned KB-V1 cytotox inactive and KB-3-1 tox inactive.
CCCC(NCC(O)COc1ccc(-c2ccccc2)cc1)c1ccccc1 (stereo not drawn) was read as SW480 rereplic 5.2µM*, KB-V1 cytotox inconclusive, ELG1 DNA repair inconclusive, KB-3-1 tox inconclusive and MCF10A rerep 4.1µM*.
`Cc1ccc(-c2[nH]nc(N)c2N=Nc2cccc(Cl)c2C)cc1` gave SW480 rereplic inconclusive, KB-V1 cytotox inconclusive, ELG1 DNA repair inconclusive, KB-3-1 tox inconclusive and MCF10A rerep 21µM*.
`C/C=C(\NNC(C)=O)c1ccc(O)cc1` gave KB-V1 cytotox inactive and KB-3-1 tox inactive.
Cc1ccc(NN2C(=O)C=C(c3ccccc3)C2=O)cc1 was read as SW480 rereplic 8.2µM*, KB-V1 cytotox inactive, ELG1 DNA repair inconclusive, KB-3-1 tox inactive and MCF10A rerep 8.2µM*.
For COc1ccc(Cn2ccc3nc(C)c(C(=O)NCc4cccc(OC)c4)cc3c2=O)cc1 the results were KB-V1 cytotox inactive and KB-3-1 tox inactive.
CC(C)COC(=O)N1CCN(S(=O)(=O)c2ccc3c(c2)CCC3)CC1 was read as SW480 rereplic -9%, KB-V1 cytotox 15µM*, ELG1 DNA repair 1%, KB-3-1 tox inactive and MCF10A rerep 7%.
